Among all 69,000 compounds or so, about 8,600 (12%) showed an effect of 50% or more. The full list was thinned out, with strong results kept by preference.
tested on: Plasmodium berghei; test: Screen against P. berghei liver stage (PbLuc), transformed with Luciferase, at 10uM; assay type: functional, HepG2; conditions: tested at 10 uM

**Q.** Cc1nc(C)n(CC2CCCN(CCc3ccccn3)C2)n1 (stereo unspecified) was tested. Which INHIBITION did it give?
**A.** The INHIBITION was 53.8%.

**Q.** CSc1ccc(C2SCC(=O)Nc3c2c(=O)[nH]n3C2CCOCC2)cc1 (stereo unspecified) was tested. Which INHIBITION did it give?
**A.** The INHIBITION was 52.1%.

**Q.** With CCc1cc(CN(C)Cc2nc(-c3sccc3C)oc2C)on1 as the compound, how does the INHIBITION read?
**A.** The INHIBITION was 1.37%.

**Q.** For COC[C@]1(O)CCN(Cc2cnc(N3CCOCC3)nc2)CC1(C)C, which INHIBITION is on record?
**A.** The INHIBITION was 32.3%.

**Q.** How did the INHIBITION turn out when O=C(CCC1CCCO1)NCCN1CCCCC1 (stereo unspecified) was run?
**A.** Its INHIBITION is 52.2%.

**Q.** How did the INHIBITION turn out when Cn1cc(CN2CCn3cc(CNC(=O)CC4CC4)nc3C2)cn1 was run?
**A.** The INHIBITION was 33.4%.

**Q.** For Cc1ccc(C(NC(=O)Cn2cc(C3CC3)nn2)C2CC2)cc1 (stereo unspecified), which INHIBITION is on record?
**A.** The INHIBITION was 8.08%.

**Q.** Which INHIBITION does the source give for CCN(C(=O)CCc1ccccc1)C1CC(=O)NC1=O (stereo unspecified) here?
**A.** The INHIBITION was 9.4%.

**Q.** Which INHIBITION does the source give for CCC(=O)Nc1ccc2c(c1)C1(CCOCC1)CN2CCOC here?
**A.** Its INHIBITION is 55.7%.

**Q.** How did the INHIBITION turn out when O=C(O)CCn1nc(C(F)(F)F)c(Cl)c1C1CC1 was run?
**A.** The INHIBITION was 31.7%.

**Q.** For NC(=O)c1cnc(-c2ccccc2)nc1CCNC(=O)CN1CCCC1, which INHIBITION is on record?
**A.** The INHIBITION was 12.8%.

**Q.** With CNc1ncc(CN2CCC(CCc3ccccc3)CC2)cn1 as the compound, how does the INHIBITION read?
**A.** The INHIBITION was 67.5%.

**Q.** Which INHIBITION does the source give for CN(C)CCNC(=O)Cc1cccc(I)c1 here?
**A.** Its INHIBITION is 1.75%.

**Q.** Which INHIBITION does the source give for O=C1CC2(CCN(Cc3ncc[nH]3)CC2)CN1Cc1ccc(Cl)cc1 here?
**A.** The INHIBITION was 12.4%.

**Q.** With O=C(C1CCN(Cc2nc(-c3ccco3)no2)CC1)N1CCCC1 as the compound, how does the INHIBITION read?
**A.** The INHIBITION was 25.1%.

**Q.** With Cc1ccc(OCc2occc2C(=O)N2CC[C@H](CO)[C@@H](O)C2)cc1 as the compound, how does the INHIBITION read?
**A.** Its INHIBITION is 26.6%.

**Q.** CC(=O)N1CCC(C(=O)N2CCCC(Cc3ccccn3)C2)CC1 (stereo unspecified) was tested. Which INHIBITION did it give?
**A.** Its INHIBITION is -6.92%.

**Q.** How did the INHIBITION turn out when FC(F)(F)c1cccc(-c2c[nH]c(C3CCCN3)n2)c1 (stereo unspecified) was run?
**A.** Its INHIBITION is -14.8%.

**Q.** How did the INHIBITION turn out when CC(=O)N1N=C(c2ccccc2)OC1C(=O)NCCc1ccc(Cl)cc1 (stereo unspecified) was run?
**A.** The INHIBITION was -53.7%.

**Q.** With CCOc1ccnc(N2CCN(C(=O)c3ccc(C#N)cc3)CC2)n1 as the compound, how does the INHIBITION read?
**A.** The INHIBITION was 36.1%.

**Q.** Cn1ccnc1C(=O)N[C@@H]1CN(Cc2ccc(F)cc2)[C@@H]2CCCO[C@@H]21 was tested. Which INHIBITION did it give?
**A.** The INHIBITION was 49.4%.

**Q.** How did the INHIBITION turn out when O=C(NCC1CCN(c2ccncc2)CC1)C(O)c1ccccc1 (stereo unspecified) was run?
**A.** Its INHIBITION is 36.4%.

**Q.** With Cc1cc(C)nc(NC2CCN(CCOC(C)C)CC2)n1 as the compound, how does the INHIBITION read?
**A.** Its INHIBITION is 43.9%.

**Q.** For Cc1nc(C)n(CC2CCCN(CC3CCCCC3)C2)n1 (stereo unspecified), which INHIBITION is on record?
**A.** Its INHIBITION is 15.6%.

**Q.** How did the INHIBITION turn out when CN(C)c1cc(CNc2cncc(-n3cccn3)n2)ccn1 was run?
**A.** The INHIBITION was -6.14%.

**Q.** N#Cc1ccc(C(=O)N(Cc2ccncc2)C2CC2)cc1 was tested. Which INHIBITION did it give?
**A.** Its INHIBITION is -19.4%.

**Q.** Which INHIBITION does the source give for COc1ccc(OC)c(-c2nc(CN(C)Cc3noc(C)n3)c(C)o2)c1 here?
**A.** The INHIBITION was 31.1%.

**Q.** Which INHIBITION does the source give for O=C(c1cc[nH]n1)N1CCc2ccc(S(=O)(=O)N3CCOCC3)cc2C1 here?
**A.** Its INHIBITION is 26.5%.

**Q.** Cc1nc2c(c(NCC(=O)NC(C)C)n1)Cc1ccccc1OC2 was tested. Which INHIBITION did it give?
**A.** Its INHIBITION is 5.87%.

**Q.** How did the INHIBITION turn out when CC(C)n1cnnc1C1CCCN(S(=O)(=O)CCCC#N)C1 (stereo unspecified) was run?
**A.** The INHIBITION was 48.3%.

**Q.** How did the INHIBITION turn out when CCOc1ncccc1NC(=O)NC1CCN(C(=O)C2CC2)CC1 was run?
**A.** Its INHIBITION is 41.2%.

**Q.** For COC(=O)c1ccc(N(C)C2CCC2)nn1, which INHIBITION is on record?
**A.** Its INHIBITION is 50.1%.

**Q.** How did the INHIBITION turn out when Cc1ccncc1C(=O)N1CCCC(C(=O)CCc2ccccc2)C1 (stereo unspecified) was run?
**A.** The INHIBITION was -34.8%.

**Q.** For COc1ccc(N2CCC(NS(=O)(=O)N(C)C(C)C)CC2)cc1, which INHIBITION is on record?
**A.** Its INHIBITION is 34.1%.

**Q.** COc1ccc(CN2CCC3(CC(C(=O)NCC(C)C)=NO3)C2)cc1 (stereo unspecified) was tested. Which INHIBITION did it give?
**A.** The INHIBITION was 78.2%.

**Q.** For O=C(O)c1csc(S(=O)(=O)N2CCCc3ccc(F)cc32)c1, which INHIBITION is on record?
**A.** Its INHIBITION is -9.67%.

**Q.** For Brc1cnc(NCc2ccccc2N2CCOCC2)nc1, which INHIBITION is on record?
**A.** Its INHIBITION is -31.7%.

**Q.** How did the INHIBITION turn out when CN(C)C(=O)N1CCC(c2nc3ccc(-c4ccccc4)cn3n2)CC1 was run?
**A.** The INHIBITION was 65.3%.

**Q.** O=C(c1ccnc(-n2ccnc2)c1)N1CCCC(n2ccnc2)C1 (stereo unspecified) was tested. Which INHIBITION did it give?
**A.** The INHIBITION was 25.1%.

**Q.** Which INHIBITION does the source give for CCS(=O)(=O)c1ccc2oc([C@H]3CCN(Cc4cccnc4)C3)nc2c1 here?
**A.** The INHIBITION was 19.8%.

**Q.** With c1c(CN2CCCC2)nc2n1CCN(C1CCOCC1)C2 as the compound, how does the INHIBITION read?
**A.** The INHIBITION was 54.4%.

From ChEMBL document CHEMBL4513216, “Probing the Open Global Health Chemical Diversity Library for Multistage-Active Starting Points for Next-Generation Antimalarials” (ACS Infect Dis, 2020)
